According to PubChem BioAssay (NCI):
About 83,000 compounds went through this panel and 20% of them were active in at least one assay; those are over-represented in the sample as a whole.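 48-hour exposure, single concentration, 96-well plates; percent growth endpoint where 0 means no net growth. Active: below 10.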 A number with no mark means an inactive call. Activity calls are given as the source filed them.

What was measured:
Assay in all cases: NCI-60 one-dose screen, 48 h (100 = growth as untreated, 0 = no growth, -100 = all killed)
Settings in all cases: 10 µM unless noted
[1] = tested on: NCI-H23 lung
[2] = tested on: NCI-H226 lung
[3] = tested on: NCI-H322M lung
[4] = tested on: HOP-62 NSCLC
[5] = tested on: NCI-H460 lung
[6] = tested on: HOP-92 NSCLC
[7] = tested on: NCI-H522 lung
[8] = tested on: A549/ATCC NSCLC
[9] = tested on: 786-0 renal
[10] = tested on: COLO 205 colon

Compound	growth [1]	growth [2]	growth [3]	growth [4]	growth [5]	growth [6]	growth [7]	growth [8]	growth [9]	growth [10]
O=S(=O)(NCCCNc1nccc(-c2c(-c3cccc(O)c3)nc3occn23)n1)c1ccc(F)cc1	88.6%	110%	103%	117%	80.9%	116%	77.7%	88.8%	92.1%	35.5%
c1ccc(CCSc2ncnc3nc[nH]c23)cc1	96.8%	86.6%	113%	103%	82%	110%	0.492% (active)	77.3%	102%	90.1%
COc1cc(Nc2cc(O)c3c(=O)cc(-c4ccccc4)oc3c2)cc(OC)c1	35.9%	67.7%	44.1%	35.5%	7.62% (active)	79.5%	-35.3% (active)	25.9%	45.4%	48.4%
Cc1ccccc1-c1cc(Cc2ccc(F)cc2)c(=O)[nH]n1	98.3%	105%	94.3%	95%	107%	99.8%	95.1%	33.4%	111%	108%
CC1NC(=S)NC(=O)/C1=C/c1cc(=O)oc2c1ccc1ccccc12 (stereo not given)	93.8%	86.1%	101%	82.1%	102%	75.9%	73.8%	81.3%	107%	104%
COc1cccc2c1C(=O)c1c(O)c3c(c(O)c1C2=O)C[C@@](O)(C(=O)CO)C[C@@H]3O[C@H]1C[C@H](N)[C@@H](O)[C@H](C)O1	-25% (active)	-41.8% (active)	13.6%	-18% (active)	1.64% (active)	-26% (active)	-55.2% (active)	-22.5% (active)	12.1%	-86.6% (active)
O=C(Nc1ccc2cc3ccc(NC(=O)NC4CCCCC4)cc3nc2c1)NC1CCCCC1	87.5%	97.7%	104%	89.2%	103%	99.8%	103%	101%	60.1%	100%
COc1ccc(/C=C/C(=O)c2ccc(OC)c(OC)c2)cc1O	73.1%	86.3%	78.6%	39.7%	44.2%	29.1%	51.9%	26.4%	98.2%	104%
CN1CCN(CCCNc2nccc(-c3c(-c4ccc(F)c(O)c4)nc4sccn34)n2)S1(=O)=O	94.2%	105%	115%	104%	101%	70.7%	74.4%	103%	126%	29.8%
O=S(=O)(c1cccc(NC2=Nc3cccc4cccc2c34)c1)N1CCCC1	60.8%	62.3%	80.1%	91.5%	50.7%	-3.41% (active)	75.3%	66.3%	82.9%	95.6%
Cc1c2c(cc[n+]1Cc1ccc(F)cc1)c1ccc(OCc3cccc(F)c3)cc1n2Cc1cccc(F)c1	-58.1% (active)	-66.9% (active)	-72.1% (active)	-91.2% (active)	-78% (active)	-73.9% (active)	-80.1% (active)	25.1%	-85.8% (active)	-91.1% (active)
CCOC(=O)C1=C(C)NC(C)=C(C(=O)OCC)C1c1cc(Br)c(O)c(OC)c1	34.3%	32.7%	55.3%	31.8%	18.7%	16.3%	-37.5% (active)	33.2%	29.1%	104%
CCc1c(Nc2ccc(C)cc2)[nH]c(N)nc1=S	97%	95.3%	106%	98.1%	106%	108%	96.9%	101%	104%	109%
C[C@@H]1CN(Cc2ccc(/C=C/c3n[nH]c4ccc5nc(-c6cn[nH]c6C(F)(F)F)c6c(c5c34)CCCC6)cc2)C[C@H](C)O1	31.9%	45.3%	45.1%	36.7%	-4.09% (active)	41.4%	21%	25.3%	26.6%	1.61% (active)
C[C@H]1[C@H](C)CC[C@]2(CO)CC[C@]3(C)C(=CC[C@@H]4[C@@]5(C)Cc6c([nH]c7ccccc67)C(C)(C)[C@@H]5CC[C@]43C)[C@H]12	74.6%	76.9%	72.3%	89%	66.8%	101%	-12.7% (active)	81%	76.1%	95.1%
Clc1ccc(N2N=C(c3cccc(Nc4ccncc4)c3)CC2c2ccc(Br)cc2)cc1 (stereo not given)	57.1%	92.2%	66.2%	-39.3% (active)	-82.6% (active)	60.3%	-13.2% (active)	16.7%	105%	-48.7% (active)
CC(C)NC(=O)N1C(=O)CCC1NNC(=O)c1ccc([N+](=O)[O-])cc1 (stereo not given)	89.8%	104%	96.3%	106%	121%	109%	93.1%	104%	98.5%	112%
CCCCCCOc1ccc(C(=N)N(CCCC)CCCC)c2ccccc12	-94.6% (active)	-70.5% (active)	-93.6% (active)	-89% (active)	-57.7% (active)	-81.7% (active)	-84.6% (active)	-83.1% (active)	-94% (active)	-79.9% (active)
Fc1ccc(C2CC(c3cccc(Nc4ccncc4)c3)=NN2c2ccccc2)cc1 (stereo not given)	86.3%	95.5%	70.6%	49.5%	-41.9% (active)	37.1%	75.8%	43.1%	81.7%	-64.8% (active)
CN1CCN(Cc2ccc(NC(=O)c3cncc(C#Cc4cnccc4C(F)(F)F)c3)cc2C(F)(F)F)CC1	67.9%	47.8%	107%	80.5%	71.6%	55.6%	79.4%	94%	89.7%	44.4%
COc1cc2nc(-c3ccc(C#N)cc3)[nH]c(=O)c2cc1OC	104%	91.4%	211%	92.8%	105%	127%	104%	15.5%	61.3%	132%
COc1cc(C2CC(c3cccc(Nc4ccncc4)c3)=NN2c2ccccc2)cc(OC)c1OC (stereo not given)	90%	96%	80.1%	59.6%	4.66% (active)	28.1%	77.3%	44.9%	69.1%	-52.5% (active)
CCOC(=O)c1cnc2c(cnn2CC)c1NN=C(C)C	96.5%	86.6%	94.6%	76.6%	106%	73.9%	74.4%	96.2%	86.5%	113%
O=C1/C(=C/c2ccc(O)cc2)COc2ccc(-c3ccccc3)cc21	95.9%	102%	94.1%	80.1%	66%	84.5%	84.2%	90.4%	21.4%	90.7%
COc1ccccc1Nc1cc(O)c2c(=O)cc(-c3ccccc3)oc2c1	51.5%	76.8%	80.1%	35.6%	11.4%	62.2%	7.64% (active)	33.7%	49.2%	76.8%
Cc1nc2sc(C(=O)Nc3ccccc3)c(N)c2cc1C(=O)c1ccc(C(F)(F)F)cc1	93.5%	99.6%	102%	91.1%	70.2%	116%	89.1%	42.8%	95.3%	104%
O=C1Nc2c(ccc(Cl)c2Cl)/C1=C/c1ccc(O)cc1	86.7%	90.1%	107%	86.1%	94.1%	65.7%	64.1%	35.7%	92.3%	98.6%
